The list is not random: actives were taken first. Their share in the collection is about 3.5%.
TbPYK inhibitor – T. brucei pyruvate kinase inhibition | TbPYK enzyme, Kinase-Glo Plus ATP luminescence, 45 min | hit rate 0.12% among 410,000 | Potency, µM (titrated, usually from 76.8 µM), for the others: at the highest dose activity, negative = inhibition, usual class: inhibitors | AID 624173 | Q57TT1; also: % is scaled to controls: 0 for no effect and ±100 for the full control effect; nearly all actives have a fitted effect of over 50% in size
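Assay buffer: 50 mM TEA pH 7.2, 100 mM KCl, 10 mM MgCl2, 0.05% BSA, 0.01% Tween-20. Pyruvate kinase from T. brucei plus substrate met compound, then ADP (130 uM final). Luminescence was read post 45 min RT.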
NS1 inh – blocks influenza NS1 protein function; Potency, µM (highest dose often 46.1 µM), inactives show at the highest dose activity, positive = more growth; hit rate 0.4% among 270,000; calls by dose curve; also: actives are rising curves; nearly all actives have a fitted effect of over 50% in size
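Read-out: OD600 growth recovery of NS1-expressing budding yeast. Cells grown overnight at 30C in -URA glucose medium, washed, resuspended and diluted 1:100 in 2% galactose assay medium, pH 6.0. Same strain lacking NS1 served as positive control.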
LmPK inhibitor – LmPK (Leishmania mexicana) enzyme inhibition; Q27686; purified LmPK, Kinase-Glo ATP luminescence, 1 h; Potency, µM (top dose mostly 57.5 µM), without a hit: at the highest dose activity change, negative = inhibition, usual class: inhibitors; hit rate 0.37% among 290,000; also: % is scaled to controls: 0 for no effect and ±100 for the full control effect
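Purified LmPK (0.1 nM) with 0.5 mM PEP and 0.1 mM ADP in imidazole buffer pH 7.2 with MgCl2/KCl, 1 h at room temperature. ATP formed was read by luciferase luminescence and normalized to no-enzyme and uninhibited controls.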
RE007 growth inh – less growth of the S. pombe RE007 Vpr strain; hit rate 0.21% among 360,000; Potency, µM (titrated, usually from 92.2 µM), without a hit: at the top dose activity change, negative = less growth, usual class: inhibitors; S. pombe RE007 Vpr strain, BacTiter-Glo ATP luminescence, 24 h; active = well fitted falling curve with a large enough effect; inconclusive = small, poorly fitted or top-dose-only effect; inactive = no such curve, though single readings can be large or run the other way; also: % is scaled to controls: 0 for no effect and ±100 for the full control effect; nearly all actives have a fitted effect of over 50% in size
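Fission yeast RE007 carrying one integrated HIV-1 vpr copy, seeded at OD 0.01 in PMG+AL medium with 23 nL pinned compound. Grown 24 h at 30 degrees; viability read by BacTiter-Glo luminescence after 5 min.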
FBPA Giardia inh – Giardia lamblia aldolase inhibition; purified Giardia FBPA; Potency, µM (highest dose often 59.6 µM), inactives show at the highest dose activity, negative = inhibition, hits mostly inhibitors; A8B2U2; hit rate 0.71% among 290,000; also: % is scaled to controls: 0 for no effect and ±100 for the full control effect; nearly all actives have a fitted effect of over 55% in size
Target sequence (A8B2U2 whole entry, looked up): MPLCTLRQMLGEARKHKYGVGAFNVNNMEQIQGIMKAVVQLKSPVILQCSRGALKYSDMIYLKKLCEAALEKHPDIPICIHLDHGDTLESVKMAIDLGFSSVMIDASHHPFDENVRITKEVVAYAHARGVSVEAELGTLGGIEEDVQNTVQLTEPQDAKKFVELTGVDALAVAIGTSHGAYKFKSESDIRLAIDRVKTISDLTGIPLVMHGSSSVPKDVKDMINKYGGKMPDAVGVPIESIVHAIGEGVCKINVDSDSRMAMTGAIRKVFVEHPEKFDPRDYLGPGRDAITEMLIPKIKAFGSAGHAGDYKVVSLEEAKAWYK
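Giardia FBPA (40 nM reagent) was preincubated 10 min at RT with compound (up to 57.5 uM final), then substrate plus GAPDH/TPI/NAD/arsenate coupling system with diaphorase/resazurin was added; resorufin fluorescence (525/598 nm) was read after 20 min.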
Sm TGR inh – inhibitors of Schistosoma mansoni thioredoxin glutathione reductase. purified TGR, DTNB reduction, TNB absorbance 405 nm. Potency, µM (titrated, usually from 114 µM), inactives show at the top dose activity change, negative = inhibition, usual class: inhibitors. hit rate 3% among 360,000; also: % is scaled to controls: 0 for no effect and ±100 for the full control effect; nearly all actives have a fitted effect of over 60% in size
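First, TGR (20 nM dispensed) and NADPH were mixed with compound. Second, a 15 min room-temperature incubation followed. Third, further NADPH and then DTNB were added to start the reaction. Finally, TNB absorbance was monitored kinetically.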
Numbers without * were called inactive; ? = inconclusive; / = not tested or not shown; [ ] = another dose, or the depositor's remark. Unless noted, calls follow the shape of the dose curve; as a rule, active = well fitted curve in the direction sought with a large enough effect; inconclusive = small, poorly fitted or top-dose-only effect, or another doubt; inactive = no such curve, though single readings can be large; an effect the other way counts as inactive or inconclusive. Potency is read from the fitted curve at half-maximal effect.

SMILES	TbPYK inhibitor	NS1 inh	LmPK inhibitor	RE007 growth inh	FBPA Giardia inh	Sm TGR inh
Cn1cnnc1Sc1cc(N2CCN(S(=O)(=O)c3ccccc3)CC2)ccc1[N+](=O)[O-]	1%	?	6%	4%	0%	4%
CCn1nc(-c2ccccc2)nc2c(=O)n(C)c(=O)nc1-2	-5%	-67%	1%	25µM*	?	?
Cc1cc(C)cc(N2C(=O)CC(Sc3nnnn3-c3ccccc3)C2=O)c1 (stereo not drawn)	-15%	-29%	-5%	-17%	/	5µM*
O=C(Cn1ncc(Cl)c(Cl)c1=O)Nc1ccc2c(c1)OCO2	4%	/	/	-10%	/	45µM*
C/C(=N\OC(=O)c1ccc(C)cc1)c1sc(C)nc1C	-5%	-75%	?	30%	2%	-9%
O=C1C2C3C=CC(CC3)C2C(=O)N1c1ccccc1[N+](=O)[O-] (stereo not drawn)	-15%	/	-1%	4%	8%	18µM*
C[C@@H]1CC[C@H]2[C@H](C)[C@H]3CC[C@H]4C5[C@@H](O)CC6=CC(=O)CC[C@]6(C)[C@H]5C[C@H]4C3C(=O)N2C1 (stereo partly drawn)	/	/	/	/	0%	/
Cc1c(CN2CCCCC2)c(O)n(CCCO)c(=O)c1C#N	-5%	1%	0%	-10%	?	?
CC(=O)OCC1=C(C(=O)O)N2C(=O)C(NC(=O)c3ccc(COc4cccc(Cl)c4Cl)o3)C2SC1 (stereo not drawn)	-7%	/	2%	-15%	-6%	20µM*
CN(c1ncccc1CNc1nc(Nc2ccc3c(c2)CC(=O)N3)ncc1C(F)(F)F)S(C)(=O)=O	1%	/	/	/	/	/
COc1ccc(NC(=S)Nc2cnc3ccccc3c2)c(OC)c1	0%	2%	1%	-4%	-5%	40µM*
CCOc1ccc(N2C(=O)CC(N(C)Cc3ccccc3)C2=O)cc1 (stereo not drawn)	-6%	-81%	-6%	35µM*	3%	32µM*
COc1ccc(OC)c(NC(=O)CCNS(=O)(=O)c2cccc3nonc23)c1	6%	11%	0%	8%	5%	-6%
CC(C)(C)c1ccc(C(=O)N/N=C/c2ccccn2)cc1	-18%	-58%	0%	?	-2%	0%
O=C(CCl)N(c1ccc(Cl)cc1)c1c[nH]c2ccccc12	3%	-9%	1%	12%	1%	0.71µM*
CC(C)(C)c1cc(CN2CCCCC2)cc(C(C)(C)C)c1O	/	5%	-1%	/	?	45µM*
C#CCOCCOCCOCCNc1nc(N2CCN(C(=O)[C@H](CCCCN)n3cc(CCCC)nn3)CC2)nc(N2CCN(C(=O)[C@H](Cc3ccc(O)cc3)n3cc(CCO)nn3)CC2)n1	-2%	26%	0%	7%	20%	35µM*
O=C(C1CCCN(S(=O)(=O)c2cccc3nonc23)C1)N1CCN(c2ccccc2Cl)CC1 (stereo not drawn)	-2%	?	2%	-9%	0%	10%
O=C(NC(Cc1ccccc1)C(=O)NC(Cc1ccccc1)C(=O)O)c1ccccc1 (stereo not drawn)	1%	-3%	-3%	14%	1%	28µM*
Cc1c(C(=O)NC(C)c2ccccc2)sc2ncnc(N(C)C3CCCCC3)c12 (stereo not drawn)	-1%	/	/	/	/	12%
O=C(C1CCN(C2CC(=O)N(c3cccc(Cl)c3)C2=O)CC1)N1CCCCCC1 (stereo not drawn)	-21%	-141%	10%	7.1µM*	-1%	14µM*
CCCN1C(C(=O)c2ccccc2)=C(OC(=O)COc2ccccc2)c2ccccc2S1(=O)=O	-2%	/	/	/	/	11µM*
Oc1cc(CN2COc3ccccc32)c(O)cc1CNC1CCCCC1	/	3%	/	/	/	/
COC(=O)C1=C(C)N(Cc2ccco2)C(=O)/C1=C\c1ccc([N+](=O)[O-])cc1	?	0%	8%	5%	?	7.9µM*
COC(=O)c1nc(NC(=O)c2cc(OC)c(OC)c(OC)c2)n[nH]1	9%	5%	-5%	4%	/	32µM*
SMILES	TbPYK inhibitor	NS1 inh	LmPK inhibitor	RE007 growth inh	FBPA Giardia inh	Sm TGR inh
COc1cc(C2Nc3ccc4ncccc4c3C3=C2C(=O)CCC3)cc(OC)c1OC (stereo not drawn)	-3%	-2%	-4%	-13%	-7%	0%
O=C(Cc1ccccc1)Nc1nnc2n1CCS2	1%	/	/	/	/	6%
COc1ccc(N2C(=O)CC(NC3CCCCNC3=O)C2=O)cc1 (stereo not drawn)	0%	12%	1%	?	1%	20µM*
O=C(COC(=O)/C=C/c1ccco1)Nc1ncc(Cl)cc1Cl	-7%	18%	2%	-1%	1%	45µM*
COC(=O)/C=c1\sc2ncnn2c1=O	?	-7%	-2%	-18%	?	1.4µM*
C#CCCCO/N=C1/C[C@@H](O)[C@@H](O)[C@@H]2[C@@H]3C(=O)N(CCC(=O)OCC)C(=O)[C@H]3CC[C@@H]12	/	/	/	/	1%[12.9 µM]	/
O=C(CSc1nc2[nH]ncc2c(=O)n1-c1ccccc1Br)NCc1ccccc1Cl	-5%	/	1%	-1%	-13%	5%
CCc1ccc2oc(-c3ccc(C)c(NC(=O)c4ccc(C#N)cc4F)c3)nc2c1	-9%	/	/	/	/	6%
Cc1cc(-c2ccc(C)c(S(=O)(=O)Nc3ccccc3C(F)(F)F)c2)on1	6%	/	/	/	/	-7%
O=C1c2ccccc2C(Nc2ccc(F)c(Cl)c2)N1Cc1ccco1 (stereo not drawn)	-19%	-100%	2%	-11%	-16%	13µM*
Cc1ccc(Cl)cc1NC(=O)N1CCc2cc(S(=O)(=O)N3CCC(C)CC3)ccc21	0%	/	/	/	/	1%
CS(=O)(=O)N(CC(=O)NN=C1CCCCCC1)c1ccc(Oc2ccccc2)cc1	1%	/	3%	18%	-2%	-1%
CCCS(=O)(=O)c1cn2cccc(N)c2c1S(=O)(=O)CCC	-11%	7%	-12%	-14%	?	22µM*
COc1cccc(N2CCN(C(=O)c3nc(-c4ccc(Cl)cc4)n4c3CCCCC4)CC2)c1	1%	/	/	/	/	12%
Cc1ccccc1Cn1c2ccccc2c2cnn(CC(=O)NCCc3ccc(Cl)cc3)c(=O)c21	-2%	/	/	/	/	-2%
COc1cccc(CN2CCN(Cc3ccc4c(NC(C)=O)cccc4n3)CC2CCO)c1 (stereo not drawn)	1%	-1%	9%	-8%	-21%	20µM*
O=C(O)CSc1nnc2c(n1)[nH]c1ccccc12	6%	/	28µM*	36%	-1%	2%
Cc1cc(C)cc(NC(=O)Cn2cc(S(=O)(=O)NC(C)(C)C)c(S(=O)(=O)NC(C)(C)C)c2)c1	1%	/	/	/	/	-2%
COc1ccc(S(=O)(=O)N2CCN(C(=O)C3COc4ccccc4O3)CC2)cc1 (stereo not drawn)	-13%	/	/	-5%	/	18µM*
COc1ccccc1N1CCN(Cc2ccco2)CC1	33%	2%	0%	12%	-6%	-32%

Screens deposited in PubChem by National Center for Advancing Translational Sciences (NCATS).
